# Results from the supplement of paper PMC8726507.
# Values without a mark were called inactive.
# Tested on: Plasmodium falciparum NF54-HGL (transmission to Anopheles stephensi)
# Assay: percentage of barcode signal found in uninfected mosquitoes (transmission-blocking activity); higher = stronger blocking of transmission to mosquito, active = 80 or more
# Details: 10 µM; gametocyte preincubation time 24 h; readout time post-feed 8 days
# Description: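 The mixture was fed to Anopheles stephensi in 96-well plates as blood meals tagged with DNA-barcoded Asaia bacteria. Eight days later, mosquitoes were classed infected or uninfected by luminescence (mean + 5 SD of unfed controls). Barcodes were quantified by Luminex MagPlex-TAG in the pooled uninfected and infected Asaia cultures, background-corrected, and the score is % of barcode signal in uninfected mosquitoes = 100*Iu/(Iu+Ii).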
row,Compound,percentage of barcode signal found in uninfected mosquitoes [%]
1,Cc1nn(Cc2ccccc2)c(Cl)c1C(=O)NC1CCCCCC1,2.01
2,CC(C)(C)C(O)C(Oc1ccc(-c2ccccc2)cc1)n1cncn1 (centres undefined),-1.02
3,CC1COC(Cn2cncn2)(c2ccc(Oc3ccc(Cl)cc3)cc2Cl)O1 (centres undefined),19.1
4,Nc1c2c(nc3sc4c(c13)CCCC4)CCCC2,42
5,CO/C=C(/C(=O)OC)c1ccccc1Oc1cc(Oc2ccccc2C#N)ncn1,69.5
6,CC1(C)OB(O)c2ccc(C3=NOC(c4cc(Cl)c(F)c(Cl)c4)(C(F)(F)F)C3)cc21 (centres undefined),-4.84
7,CCc1nn(C)c(C(=O)NCc2ccc(Oc3ccc(C)cc3)cc2)c1Cl,25.8
8,Cc1cc(C2=NOC(c3cc(Cl)c(F)c(Cl)c3)(C(F)(F)F)C2)ccc1C(=O)NCc1ccc2c(c1)C(C)(C)OB2O (centres undefined),43.3

# Same assay, conditions: 20 µM; gametocyte preincubation time 24 h; readout time post-feed 8 days
row,Compound,percentage of barcode signal found in uninfected mosquitoes
1,Cc1nn(C)c(C)c1NS(=O)(=O)c1c(Cl)cc(-c2ccnc(N3CCNCC3)c2)cc1Cl,48.9%
2,Cc1cccc(C(=O)Nc2ccnc(N(C)C3CCN(CC(C)C)CC3)c2)c1,46.4%
3,O=C1O[C@@H](CO)CN1c1cc(F)c(C2=CCN(Cc3ccccc3)CC2)c(F)c1,0.248%
4,CO/N=C(\C(=O)OC)c1ccccc1CO/N=C(\C)c1cccc(C(F)(F)F)c1,83.6% (active)
5,O=C1O[C@@H](COc2ccon2)CN1c1cc(F)c(C2=CCN(Cc3ccccc3)CC2)c(F)c1,29.7%
6,CO[C@@H]1CN(c2ccc(C#CC3(O)CN4CCC3CC4)c(Cc3ccccc3)n2)C[C@H]1O (some centres undefined),43%
